From PubChem BioAssay
Eya2 phos inh – Eya2 (human) phosphatase inhibition; 330,000 compounds, 0.006% hits; O00167; Potency, µM (top dose mostly 76.9 µM), without a hit: at the highest dose activity, negative = inhibition, usual class: inhibitors; recombinant Eya2, OMFP fluorescence dephosphorylation (OMFP is methylfluorescein phosphate); further: on the % scale 0 is the no-effect control and ±100 the full control effect
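Eya2 (0.2 uM) preincubated 10 min at ambient with compound, then OMFP substrate added at 50 uM; 10 min reaction in 50 mM HEPES pH 7.5, 50 mM NaCl, 5 uM MgCl2, 0.05% BSA, 1 mM DTT. Fluorescence read at Ex 485/Em 525 nm.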
12-LOX inh – blocks human arachidonate 12S-lipoxygenase; P18054; purified 12hLO, xylenol orange hydroperoxide absorbance; Potency, µM (highest dose often 108 µM), without a hit: top-dose activity change, negative = inhibition, hits mostly inhibitors; 580,000 compounds, 1.1% hits; AID 1671190; further: on the % scale 0 is the no-effect control and ±100 the full control effect
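Hydroperoxide product was detected by ferrous iron/xylenol orange as the 573 to 405 nm absorbance ratio. Arachidonic acid at 40 uM (final) was turned over for 30 min at room temperature by 150 nM human 12hLO, pH 7.0 Hepes buffer, after 15 min compound preincubation.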
USP2a block – blocks human ubiquitin-specific protease USP2a | O75604 | USP2 core, Ub-CHOP2 coupled fluorogenic reporter, 485/531 | Potency, µM (highest dose often 38.3 µM), without a hit: at the top dose activity change, negative = inhibition, hits mostly inhibitors | 330,000 compounds, 0.01% hits;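 further: plate controls were DMSO wells for no effect and full inhibition by NEM control for full effect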
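Cell-free coupled assay: 10nM USP2 core preincubated 30min RT with compound in Tris-HCl pH 8.0/CaCl2/CHAPS buffer, then 25nM Ub-CHOP2 and 25nM reporter substrate; fluorescence (Ex 485/Em 531) read after 60min RT, normalized to NEM inhibition, concentration-response curves fitted.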
PTAP TSG101 blk – blocks PTAP/TSG101 interaction to inhibit HIV-1 budding; Q99816; 340,000 tested, under 10 active; Fluorescence polarization, FITC-PTAP peptide / Tsg101 binding; Potency, µM (top dose mostly 115 µM), for the others: at the top dose activity change, negative = inhibition, hits mostly inhibitors; active means well fitted inhibition curve with a large enough effect in the main read-out, with a control signal flat, not every such curve was filed as active; inconclusive means small, poorly fitted or top-dose-only effect, or effect the other way, or a change in a side signal; inactive means no such curve, though single readings can be large or run the other way; further: % of control where 0% means no effect
Target sequence (Q99816 whole entry, looked up): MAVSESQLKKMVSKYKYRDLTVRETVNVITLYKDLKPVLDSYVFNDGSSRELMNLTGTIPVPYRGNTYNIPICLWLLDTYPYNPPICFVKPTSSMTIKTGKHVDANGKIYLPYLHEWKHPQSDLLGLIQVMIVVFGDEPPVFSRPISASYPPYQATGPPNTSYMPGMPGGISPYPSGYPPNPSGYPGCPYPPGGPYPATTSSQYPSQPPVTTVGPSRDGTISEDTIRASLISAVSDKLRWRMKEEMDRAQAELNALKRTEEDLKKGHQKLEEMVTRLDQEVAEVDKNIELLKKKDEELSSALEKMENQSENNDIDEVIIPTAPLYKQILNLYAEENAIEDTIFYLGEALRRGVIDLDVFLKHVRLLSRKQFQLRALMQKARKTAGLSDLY
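Fluorescence polarization binding of Tsg101 binding domain (10 uM final) to FITC-labeled PTAP peptide (50 nM final) in HEPES pH 7.5 buffer with NaCl, Tween 20, EDTA, TCEP. Compounds added before peptide; binding 20 min at RT.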
Active calls of the source: *; u = inconclusive; x = no result given; ! = not confirmed by another sample; [ ] = remark or other dose. This is a sample that favours compounds with a hit; in the whole collection about 1.1% have one here. Unless noted, the call rests on the fitted dose curve; in most records, active means well fitted curve in the direction sought with a large enough effect; inconclusive means small, poorly fitted or top-dose-only effect, or another doubt; inactive means no such curve, though single readings can be large; an effect the other way counts as inactive or inconclusive. Potency means the concentration at half of the fitted maximal effect.

SMILES	Eya2 phos inh	12-LOX inh	USP2a block	PTAP TSG101 blk
Cc1cccc(NC(=S)/N=C(\N)Nc2nc(C)c3cc(C)ccc3n2)c1	-14%	40µM*	-1%	0%
Cc1ccccc1NC(=S)NC1CCCC1	1%	u	0%	1%
C[C@@H](NCCCc1cccc(C(F)(F)F)c1)c1cccc2ccccc12	x	8.9µM*!	x	x
CCCSc1oc(-c2ccco2)nc1S(=O)(=O)c1ccc(C)cc1	-12%	u	-2%	4%
Cc1ccc(-c2cc(C(=O)Nc3ccc(C#N)cc3)c3ccccc3n2)o1	x	13µM*	x	x
CC1(C(=O)NS(=O)(=O)c2cccc(F)c2)CCN1C(=O)c1ccccc1CCc1ccccc1 (stereo unspecified)	x	7.1µM*	x	x
COc1cccc(CNC(=O)C(C)n2nc(-c3ccccc3)c3ccccc32)c1OC (stereo unspecified)	x	-5%	x	x
COc1ccc(C2CC(=O)N3CN(Cc4ccccc4)CSC3=C2C#N)c(OC)c1 (stereo unspecified)	x	5.6µM*	x	x
O=C(NC1CCCCC1)c1ccc2ncsc2c1	x	1%	x	x
Cc1ccc(C2CC2C(=O)NNC(=S)Nc2ccc(Cl)cc2)cc1 (stereo unspecified)	-6%	45µM*	-18%	-4%
O=C(OCc1noc(-c2ccco2)n1)c1cc(Br)c[nH]1	x	25µM*	x	x
O=C(CCC(=O)Nc1ccc(F)cc1)N/N=C/c1ccc(O)cc1O	9%	-9%	1%	0%
S=c1[nH]nc(-c2cccnc2)n1/N=C/C=C/c1ccco1	4%	u	-1%	0%
CCOC(=O)c1cc(-c2ccccc2)sc1NC(=O)c1ccc(OC)c(OC)c1	1%	11µM*	2%	-1%
Cc1ccc(NC(=O)N2CCC(CCNC(=O)c3cccc(F)c3)CC2)cc1	x	35%	x	x
CCCSc1nnc(NC(=O)CSc2sc3c(O)cc(=O)[nH]c3c2C#N)s1	0%	50µM*	0%	-1%
Cn1nnc(NC(=S)NC(=O)c2ccc3ccccc3c2)n1	x	11µM*	x	x
CCCNC(=O)c1cc(-c2ccc(OC)cc2OC)nc2ccccc12	x	13µM*	x	x
CCCn1c(NC(=S)Nc2ccccc2)nc2ccccc21	2%	22µM*	3%	-2%
CCc1c(C)sc(NC(=O)C2CCCO2)c1C#N (stereo unspecified)	6%	u	2%	-4%
CCSc1oc(-c2ccccc2)nc1S(=O)(=O)c1ccccc1	-43%	u	-3%	-2%
c1nc(Sc2ccc3c(c2)OCCCO3)c2ccsc2n1	x	-5%	x	x
O=C(OCc1ccccc1)N1CCC2CC1c1cc(N3CCN(C(=S)NCCc4ccccc4)CC3)ccc12 (stereo unspecified)	x	20µM*	x	x
Cc1nc(NCc2ccc3c(c2)OCO3)c2oc3ccccc3c2n1	-8%	22µM*	-1%	-7%
CC(C)(C)c1ccc(S(=O)(=O)N2CCN(CC(O)COCC3CCCO3)CC2)cc1 (stereo unspecified)	-14%	15%	5%	0%
SMILES	Eya2 phos inh	12-LOX inh	USP2a block	PTAP TSG101 blk
COc1ccc(NC(=O)c2cc(-c3ccco3)nc3ccccc23)cc1	x	u	x	0%
O=C(/C=C1\C(=O)Nc2ccccc21)/C=C1\C(=O)Nc2ccccc21	-16%	8.9µM*	6%	-3%
COc1ccc(NC(C)c2nnc(-c3cccs3)o2)c(OC)c1 (stereo unspecified)	x	6%	x	x
CCOP(=O)(OCC)c1nc(-c2ccc([N+](=O)[O-])cc2)oc1NCc1ccccc1	x	-41%	x	x
CCC1(c2ccc(Cl)cc2)NC(=S)N(c2ccc(C)cc2)N1 (stereo unspecified)	10%	28µM*	1%	-4%
CCCC(=O)Oc1ccc2c(=O)c(-c3ccccc3OC)coc2c1	x	17%	x	x
FC(F)(F)c1cccc(N2CCN(C(=S)NC3CCCC3)CC2)c1	-33%	-18%	0%	1%
Cc1cccc(NCc2cc(C(C)(C)C)c(O)c(C(C)(C)C)c2)c1	x	10µM*	x	x
CC(=O)Nc1ccc(NC(=O)c2cc(-c3ccco3)nc3ccccc23)cc1	x	11µM*	x	x
Clc1ccc(OCCn2ccnc2)c(Cl)c1	13%	-20%	-1%	-4%
